From PubChem BioAssay (NCATS) come the findings set out here.

Results filed as inconclusive are left out. Values without a mark were called inactive. Calls of active or inactive are those of the source. Calls come from the whole dose curve; as a rule, active = well fitted curve in the direction sought with a large enough effect; inconclusive = small, poorly fitted or top-dose-only effect, or another doubt; inactive = no such curve, though single readings can be large; an effect the other way counts as inactive or inconclusive.

A short description of test [1]: qHTS of pediatric cancer cell lines to identify multiple opportunities for drug repurposing: Primary screen for control Hh wild type fibroblast cells (AID 1347106).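 For activity change, negative = cytotoxic: % is set by controls: 0 for no effect and ±100 for the full control effect; a drop in luminescence marks cytotoxicity and a rise apparent proliferation.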 Note: nearly all actives have a fitted effect of over 55% in size. Note: potency is the fitted concentration of half-maximal effect. As to conditions: Hh wild-type fibroblast viability, CellTiter-Glo luminescence, 48 h; series mostly up to 46 µM. The gist of the method:
(§1)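 Cells (500-1,000/well) in growth media were settled 5 h at 37 degrees C, then given compounds for 48 h. Viability was read as CellTiter-Glo luminescence. Primary runs used MIPE at 11 points (0.78 nM-46 µM) and NPC at 8 points (0.59 nM-46 µM); follow-ups used 11 points.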

Test [2] is described as follows: qHTS of pediatric cancer cell lines to identify multiple opportunities for drug repurposing: Primary screen for Rh41 cells (AID 1347108).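 For activity change, negative = cytotoxic: luminescence drop marks cytotoxic hits.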 Note: nearly all actives have a fitted effect of over 70% in size. Note: potency is the fitted concentration of half-maximal effect. As to conditions: Rh41 rhabdomyosarcoma viability, CellTiter-Glo luminescence, 48 h; series mostly up to 46 µM. The gist of the method: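 Luminescence from CellTiter-Glo served as readout of metabolically active cells after 48 h compound exposure. Titrations: MIPE 11-point, from 0.78 nM; NPC 8-point, from 0.59 nM (final). Concentration-response curves came straight from the primary screen.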

A short description of test [3]: qHTS of pediatric cancer cell lines to identify multiple opportunities for drug repurposing: Primary screen for Rh30 cells (AID 1347107). Note: % is set by controls: 0 for no effect and ±100 for the full control effect; nearly all actives have a fitted effect of over 75% in size. The following applies: Rh30 rhabdomyosarcoma viability, CellTiter-Glo luminescence, 48 h; series mostly up to 46 µM. The gist of the method:
as §1
For orientation: In qHTS, concentration-response curves come from the screen itself.

Test [4] in a line: qHTS of pediatric cancer cell lines to identify multiple opportunities for drug repurposing: Confirmatory screen for SK-N-MC cells (AID 1347111).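 Note: potency is the fitted concentration of half-maximal effect; cells exposed to compound for 48 h before the readout; nearly all actives have a fitted effect of over 70% in size.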 As to conditions: SK-N-MC cell viability; series mostly up to 45.9 µM. In a few lines:
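Metabolically active cells were quantified by ATP-dependent luminescence (CellTiter-Glo, 15 min at room temperature) following 48 h treatment. Cells had been plated at 500-1,000 per well and settled for 5 h beforehand.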

Test [5] can be described thus: qHTS of pediatric cancer cell lines to identify multiple opportunities for drug repurposing: Confirmatory screen for BT-12 cells (AID 1347112). For activity change, negative = cytotoxic: % is set by controls: 0 for no effect and ±100 for the full control effect. Note: nearly all actives have a fitted effect of over 55% in size. Note: potency is the fitted concentration of half-maximal effect. The following applies: BT-12 rhabdoid tumor cells, viability; series mostly up to 45.9 µM. The gist of the method:
as §1

The nature of test [6]: qHTS of pediatric cancer cell lines to identify multiple opportunities for drug repurposing: Confirmatory screen for LAN-5 cells (AID 1347113). Note: nearly all actives have a fitted effect of over 65% in size. Note: potency is the fitted concentration of half-maximal effect. The following applies: LAN-5 neuroblastoma cell viability; series mostly up to 45.9 µM. The gist of the method: as §1
Test [7] can be described thus: qHTS of pediatric cancer cell lines to identify multiple opportunities for drug repurposing: Confirmatory screen for DAOY cells (AID 1347114). For activity change, negative = cytotoxic: % is set by controls: 0 for no effect and ±100 for the full control effect. Note: nearly all actives have a fitted effect of over 65% in size. Note: potency is the fitted concentration of half-maximal effect. The following applies: DAOY medulloblastoma cells viability, cytotoxicity qHTS; series mostly up to 45.9 µM. The gist of the method: (§2)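 Viability measured as metabolically active cells via CellTiter-Glo luminescence following 48 hours of compound exposure, 11-point dilutions in confirmatory testing. 500-1,000 cells/well plated 5 hours before dosing; controls were DMSO and 2.3 µM bortezomib.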

The nature of test [8]: qHTS of pediatric cancer cell lines to identify multiple opportunities for drug repurposing: Confirmatory screen for SJ-GBM2 cells (AID 1347116).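 For activity change, negative = cytotoxic: plate controls were DMSO for no effect and bortezomib for full effect.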 Note: nearly all actives have a fitted effect of over 60% in size. Note: potency is the fitted concentration of half-maximal effect. As to conditions: SJ-GBM2 glioblastoma cells, viability; series mostly up to 45.9 µM. The gist of the method:
as §2

Test [9] is described as follows: qHTS of pediatric cancer cell lines to identify multiple opportunities for drug repurposing: Confirmatory screen for NB-EBc1 cells (AID 1347115). For activity change, negative = cytotoxic: % is set by controls: 0 for no effect and ±100 for the full control effect.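 Note: cells exposed to compound for 48 h before the viability read; nearly all actives have a fitted effect of over 45% in size.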 Note: potency is the fitted concentration of half-maximal effect. The following applies: NB-EBc1 neuroblastoma cells, viability (cytotoxicity); series mostly up to 45.9 µM. The gist of the method: as §1

In the case of `Cc1cccn2c(=O)c(-c3nnn[nH]3)cnc12`, the Potency entry in test [1] and in test [2] was “inactive” each time.

Regarding `CCN(CCCc1ccccc1)CCCc1ccccc1`, the Potency entry in test [1] and in test [2] was “inactive” throughout.

For `CCOC(=O)n1ccn(C)c1=S`, the Potency entry in test [1], in test [3] and in [2] was “inactive” in each case.

In the case of `C[n+]1c2cc(N)ccc2cc2ccc(N)cc21` (tested in a mixture with another compound), the Potency is 16.8 µM (active) in [2]; 6.57 µM (active) in [4]; 0.928 µM (active) in test [5]; 3.29 µM (active) in test [6]; 6.57 µM (active) in test [7]; 13.1 µM (active) in [8].

As for `CCn1cc(C(=O)O)c(=O)c2cnc(N3CCCC3)nc21`, the activity change, negative = cytotoxic was 4.15% [at 9.22 µM] in test [1], 8.92% [at 9.22 µM] in test [3] and 12.6% [at 9.22 µM] in test [2].

Consider `CC(O)C(=O)O` (stereo unspecified), for which the Potency entry in [1] and in test [2] was “inactive” in each case.

With `CCOc1ccc2nc3cc(N)ccc3c(N)c2c1`, the figures for the Potency in test [2] and in test [5] were 18.8 µM (active) and 16.5 µM (active), respectively.

For `CCCCCCCCCCCCCCCC[N+](C)(C)CCN(Cc1ccc(OC)cc1)c1ncccn1`, in test [2], the Potency was 16.8 µM (active).

With `CCN1CCN(c2cc3c(cc2F)c(=O)c(C(=O)O)cn3C2CC2)CC1`, the Potency result in test [3] and in test [2] was “inactive” in each case.

Consider `CCCCCCC[N+](CC)(CC)CCCCc1ccc(Cl)cc1`, for which the Potency result in test [1] and in test [7] was “inactive” in each case. The Potency in [2] is 15 µM (active); in [4], 9.27 µM (active); in [5], 8.27 µM (active); in test [6], 8.27 µM (active).

With `CCCCCCCCCCCCCCNCCO`, the Potency entry in [3] and in test [2] was “inactive” in each case.

Turning to `Cc1c(C(C)C)c(=O)n(-c2ccccc2)n1C`, the Potency result in test [3] and in test [2] was “inactive” in each case.

In the case of `COc1c(C)c2c(c(O)c1C/C=C(\C)CCC(=O)O)C(=O)OC2`, the Potency entry in test [1] and in test [3] was “inactive” each time. In addition, the Potency in test [5] is 4.65 µM (active).

For `CN1CCCC(CC2c3ccccc3Sc3ccccc32)C1` (stereo unspecified), the Potency entry in test [1], in test [3] and in test [2] was “inactive” throughout.

Take `CC(=O)Nc1c(I)cc(I)c(C(=O)O)c1I`: the Potency entry in test [1], in test [3] and in test [2] was “inactive” in each case.

On to `O=C(COc1ccc(Cl)cc1)N1CCN(Cc2ccc3c(c2)OCO3)CC1`, for which the Potency result in test [3] and in test [2] was “inactive” in each case.

Consider `COc1cccc2c1C(=O)c1c(O)c3c(c(O)c1C2=O)C[C@@](O)(C(=O)CO)C[C@@H]3O[C@H]1C[C@H](N)[C@H](O)[C@H](C)O1`, for which the Potency was 1.68 µM (active) in test [1]; 1.68 µM (active) in [2]; 0.293 µM (active) in test [4]; 4.65 µM (active) in [5]; 1.04 µM (active) in [6]; 9.27 µM (active) in [7]. For the same compound, the Potency in test [9] is 3.29 µM (active); in test [8], 2.61 µM (active). The Potency result in test [3] was “inactive”.

Take `OC[C@@H](O)[C@@H](O[C@@H]1O[C@H](CO)[C@H](O)[C@H](O)[C@H]1O)[C@H](O)[C@@H](O)CO`: the Potency result in [1] and in test [2] was “inactive” each time.

Consider `CCCC(=O)Nc1ccc(OCC(O)CNC(C)C)c(C(C)=O)c1` (stereo unspecified), for which the Potency result in test [3] and in [2] was “inactive” each time.

With `COc1cc(C=C2CCC/C(=C\c3ccc(O)c(OC)c3)C2=O)ccc1O`, in [1], the Potency entry was “inactive”. In addition, the Potency was 0.465 µM (active) in test [4]; 18.5 µM (active) in [5]; 5.85 µM (active) in test [6]; 14.7 µM (active) in test [7]; 23.3 µM (active) in [9]; 18.5 µM (active) in test [8].

For the compound `CC(=O)OCC(=O)[C@@]1(OC(C)=O)[C@@H](C)C[C@H]2[C@@H]3C[C@H](F)C4=CC(=O)C=C[C@]4(C)[C@@]3(F)[C@@H](O)C[C@@]21C`, the Potency result in test [1], in test [3], in test [2], in test [5], in test [6] and in test [9] was “inactive” throughout. The Potency entry in [8] was “inactive”.

Consider `CCCCC1=NC2(CCCC2)C(=O)N1Cc1ccc(-c2ccccc2-c2nn[nH]n2)cc1`, for which the Potency entry in test [1], in test [3] and in test [2] was “inactive” each time.

On to `CC(C)(C)NC(=O)[C@@H]1CN(Cc2cccnc2)CCN1C[C@@H](O)C[C@@H](Cc1ccccc1)C(=O)N[C@H]1c2ccccc2C[C@H]1O`, for which the Potency entry in [1], in [3] and in [2] was “inactive” throughout.

`COc1cccc(OC)c1C(=O)N[C@@H]1C(=O)N2[C@@H]1SC(C)(C)[C@@H]2C(=O)O`: the Potency result in test [1], in [3] and in [2] was “inactive” each time.

For `CC(C)(CO)[C@@H](O)C(=O)NCCCO`, the Potency result in test [1], in [3] and in test [2] was “inactive” in each case.

For `CCN(CC)CCNC(=O)COc1ccc(Cl)cc1`, the Potency entry in test [1] and in test [2] was “inactive” throughout.

Turning to `C[C@]12C=CC(=O)C=C1CC[C@@H]1[C@@H]2[C@@H](O)C[C@@]2(C)[C@H]1CC[C@]2(O)C(=O)CO`, the Potency entry in test [1], in test [2], in test [5], in test [7], in [9] and in [8] was “inactive” throughout.
